Compound activity: PubChem BioAssay, National Center for Advancing Translational Sciences (NCATS)
GAA inh: qHTS Assay for Inhibitors of Human alpha-Glucosidase as a Potential Chaperone Treatment of Pompe Disease | purified human GAA, 4-MU-alpha-glucoside fluorescence | Lysosomal alpha-glucosidase (Homo sapiens), P10253 | 200,000 compounds, 0.005% hits | Potency, µM (top dose mostly 76.9 µM), for the others: at the highest dose activity change, negative = inhibition, most hits filed as inhibitors;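 note: potency is the fitted concentration of half-maximal effect; plate controls were uninhibited enzyme wells for no effect and no-enzyme background for full effect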
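Activity normalized between no-enzyme (basal) and enzyme-only wells. Conditions: 4 nM human enzyme, 400 uM fluorogenic substrate, citrate/phosphate pH 5.0 with Tween-20, 20 min room temperature, compounds up to 77 uM.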
N370S GC: qHTS Assay for Inhibitors and Activators of N370S glucocerebrosidase as a Potential Chaperone Treatment of Gaucher Disease; N370S GC spleen homogenate, 4MU-glucoside fluorescence; Potency, µM (doses to about 59.4 µM), for the others: at the top dose activity change, negative = inhibition, usual class: inhibitors; 330,000 compounds, 0.092% hits; AID 2101, 2009;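 note: potency is the fitted concentration of half-maximal effect; 0% = full enzyme activity and -100% = no enzyme basal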
GAA glycogen: qHTS Assay for Inhibitors and Activators of Human alpha-Glucosidase Cleavage of Glycogen; Potency, µM (highest dose often 76.4 µM), without a hit: at the top dose activity change, negative = inhibition, actives largely listed as inhibitors; AID 2100, 2009; Lysosomal alpha-glucosidase (Homo sapiens), P10253; recombinant GAA, glycogen substrate, Amplex Red glucose oxidase fluorescence; 300,000 compounds, 0.38% hits;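 note: potency is the fitted concentration of half-maximal effect; 0% = full enzyme reaction and -100% = no-enzyme basal signal; the screen sought inhibitors and activators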
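Recombinant human alpha-glucosidase (4 nM final) hydrolysed bovine liver glycogen (30 ug) for 40 min at 37 C in pH 5.0 citrate/phosphate with 0.01% Tween-20. Released glucose detected by glucose oxidase/Amplex Red, Ex 573/Em 610 nm. Compounds up to 77 uM; AC50 from Hill fits.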
aGal spleen mod: qHTS Assay for Inhibitors and Activators of Human alpha-Galactosidase From Spleen Homogenate; Alpha-galactosidase A (Homo sapiens), P06280; human spleen homogenate, 4MU-alpha-Gal fluorescence, 40 min; Potency, µM (titrated, usually from 80 µM), for the others: at the top dose activity change, negative = inhibition, usual class: inhibitors; 240,000 compounds, 0.008% hits;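 note: potency is the fitted concentration of half-maximal effect; 0% = enzyme with vehicle and -100% = no enzyme basal signal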
Target sequence (P06280 32-429 limits assumed): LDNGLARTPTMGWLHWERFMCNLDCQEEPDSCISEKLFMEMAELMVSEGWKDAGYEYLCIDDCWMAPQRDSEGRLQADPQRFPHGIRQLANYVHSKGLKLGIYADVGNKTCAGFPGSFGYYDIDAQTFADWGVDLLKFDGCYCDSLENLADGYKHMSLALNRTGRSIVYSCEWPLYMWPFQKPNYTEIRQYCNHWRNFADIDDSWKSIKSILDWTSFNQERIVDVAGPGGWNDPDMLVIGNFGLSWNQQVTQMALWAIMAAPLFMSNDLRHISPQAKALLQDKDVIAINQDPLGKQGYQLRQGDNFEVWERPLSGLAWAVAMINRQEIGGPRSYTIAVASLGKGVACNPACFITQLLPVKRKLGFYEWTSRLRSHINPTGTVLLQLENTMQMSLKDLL
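Human spleen homogenate (1 ug) as enzyme source, 4-methylumbelliferyl-alpha-D-galactopyranoside 1 mM final, citrate/phosphate pH 5.0 with 0.01% Tween-20. Compounds 40 min at 37C, NaOH/glycine stop; fluorescence Ex 365/Em 440, Hill-fit AC50.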
GAA spleen mod: qHTS Assay for Inhibitors and Activators of Human alpha-Glucosidase From Spleen Homogenate. Lysosomal alpha-glucosidase (Homo sapiens), P10253. human spleen homogenate, 4-MU-alpha-glucoside fluorescence. Potency, µM (titrated, usually from 79.9 µM), inactives show at the top dose activity change, negative = inhibition, most hits filed as inhibitors. 240,000 compounds, 0.006% hits. AID 2112, 2009;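 note: potency is the fitted concentration of half-maximal effect; 0% = enzyme with vehicle and -100% = no enzyme basal signal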
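Human spleen homogenate (1 ug) with 4-methylumbelliferyl-alpha-D-glucopyranoside (1 mM final) in 50 mM citrate/phosphate pH 5.0, 0.01% Tween-20; 40 min at 37 C. Stopped at pH 10; 4-MU fluorescence Ex 365/Em 440 nm; AC50 by Hill fit.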
GLA inh pH 4.5: qHTS Assay for Inhibitors of Human alpha-Galactosidase at pH 4.5 | Alpha-galactosidase A (Homo sapiens), P06280 | 230,000 tested, under 10 active | purified enzyme, 4-MU-alpha-Gal fluorescence, pH 4.5 | activity change, negative = inhibition, % at 105 µM;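 note: 0% = full activity with enzyme and -100% = basal without enzyme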
An asterisk follows results filed as active; ? = inconclusive; . = no result shown; ! = a repeat was not active; [ ] = dose if it differs, or a comment. The list is not random: actives were taken first. Their share in the collection is about 0.43%. Calls come from the whole dose curve; as a rule, active = well fitted curve in the direction sought with a large enough effect; inconclusive = small, poorly fitted or top-dose-only effect, or another doubt; inactive = no such curve, though single readings can be large; an effect the other way counts as inactive or inconclusive.

SMILES	GAA inh	N370S GC	GAA glycogen	aGal spleen mod	GAA spleen mod	GLA inh pH 4.5
CC1=C(/C=C/C(C)=C/C=C/C(C)=C\CO)C(C)(C)CCC1	.	0%	.	-4%	7%	.
COc1ccc(C(=O)N2CCN(Cc3cc(OC)c(O)c(OC)c3)CC2)cc1OC	3%	8%	20µM*	6%	7%	1
Oc1ccc(O)c(Cc2nc3ccccc3s2)c1	-18%	6%	5.6µM*	3%	-3%	-11
O[C@@H]1CO[C@H]2C1OC[C@@H]2O (stereo partly specified)	.	-16%	.	2%	4%	.
O=C(/C=C/c1ccc(O)c(O)c1)c1ccccc1O	.	-6%	7.9µM*	-10%	-3%	-2
COc1ccc(N(CC(=O)NCc2ccc(C)cc2)S(=O)(=O)c2c(C)[nH]c(=O)[nH]c2=O)cc1	.	8.9µM*	-3%[76.3 µM]	.	.	.
COc1ccc(Cn2nnnc2C(C(C)C)N2CCN(c3ccccc3OC)CC2)cc1 (stereo unspecified)	-3%	-5%	-6%	-2%	-6%	-14
CCC1Cc2cc(O)ccc2C2=C1c1ccc(O)cc1CC2CC (stereo unspecified)	.	8%	.	?	?	.
COc1cc(-c2nc3sccn3c2Nc2c(C)cccc2C)ccc1O	.	.	-18%[76.3 µM]	.	.	.
Oc1ccc(-c2nc3ccccn3c2NCc2ccco2)cc1	2%	?	14µM*	3%	3%	-2
C#CCOCCOCCOCCNc1nc(N2CCN(C(=O)CCCCCCCCCCNC(=O)[C@H](CCCCN)n3cc(C[C@@H](C)CC)nn3)CC2)nc(N2CCN(C(=O)CCCCCCCCCCNC(=O)[C@H](CCCN=C(N)N)n3cc(C[C@@H](C)CC)nn3)CC2)n1	.	6.3µM*	.	.	.	.
COc1cccc(N2C(=O)CC(Nc3ccc(N4CCOCC4)cc3)C2=O)c1 (stereo unspecified)	0%	-4%	3.5µM*	8%	-7%	2
Oc1ccc(/C=N/Nc2ncc(Br)cn2)c(O)c1	-9%	-23%	28µM*	9%	8%	-12
C#CCOCCOCCOCCNc1nc(N2CCN(C(=O)CCCCCCCCCCNC(=O)[C@H](CCCN=C(N)N)n3cc(C[C@@H](C)CC)nn3)CC2)nc(N2CCN(C(=O)CCCCCCCCCCNC(=O)[C@@H]([C@H](C)CC)n3cc(CCCCCN)nn3)CC2)n1	.	5.6µM*	.	.	.	.
Cc1ccc(N2C(=O)C3Sc4[nH]c(=O)sc4C(c4ccccc4)C3C2=O)cc1 (stereo unspecified)	4%	11%	31µM*	1%	1%	5
CCOc1ccccc1/C=C/c1onc(C)c1S(=O)(=O)N1CCC(C(=O)N(CC)CC)CC1	.	-41%	.	.	.	.
COC(=O)C1CSc2[nH]c(=O)sc2C1c1ccc(OC)c(OC)c1 (stereo unspecified)	10%	-5%	18µM*	2%	-6%	6
CC1(OC(=O)C2CCCC2)C(=O)C=C2C=C(c3ccsc3)N(c3ccc(CO)cc3)C=C2C1=O (stereo unspecified)	.	9%[12.8 µM]	.	-3%[17.5 µM]	-13%[17.4 µM]	-4
Cc1ccccc1C	.	-2%	.	4%	-8%	.
C=C1C=CS(=O)(=O)N(C(CC(C)C)C(=O)OC)C1 (stereo unspecified)	.	3%	.	1%	-1%	.
CCCCC/C=C\C/C=C\C/C=C\C/C=C\CCCC(=O)C(F)(F)F	.	-30%	.	-5%	-3%	-22
Nc1cc(C(=O)O)c(O)c(S(=O)(=O)O)c1	.	10%	.	-1%	2%	.
CC(C)C[C@H](NC(=O)[C@H](CCCCN)NC(=O)CNC(=O)[C@H](CC(C)C)NC(=O)[C@@H](N)C(C)C)C(=O)N[C@@H](CO)C(=O)N[C@@H](CCC(N)=O)C(=O)N[C@@H](CCC(=O)O)C(=O)N[C@@H](CC(C)C)C(=O)N[C@@H](Cc1cnc[nH]1)C(=O)N[C@@H](CCCCN)C(=O)N[C@@H](CC(C)C)C(=O)N[C@@H](CCC(N)=O)C(=O)N[C@H](C(=O)N[C@@H](Cc1ccc(O)cc1)C(=O)N1CCC[C@H]1C(=O)N[C@@H](CCCNC(=N)N)C(=O)N[C@H](C(=O)N[C@@H](CC(N)=O)C(=O)N[C@H](C(=O)NCC(=O)N[C@@H](CO)C(=O)NCC(=O)N[C@H](C(=O)N1CCC[C@H]1C(N)=O)[C@@H](C)O)[C@@H](C)O)[C@@H](C)O)[C@@H](C)O	.	0%	.	16%	5%	.
Cn1c(N)c(C(=O)CSc2nc3ccccc3c(=O)n2CCCN2CCOCC2)c(=O)n(C)c1=O	-4%	-2%	2%	6%	10%	3
CC(=O)Nc1nc(C)c(-c2csc(Nc3ccc(O)cc3)n2)s1	0%	?	25µM*	1%	2%	0
SMILES	GAA inh	N370S GC	GAA glycogen	aGal spleen mod	GAA spleen mod	GLA inh pH 4.5
COc1ccc(COC(=O)C2=C(C)NC(=O)NC2c2cccc(OC)c2OC)cc1 (stereo unspecified)	.	-6%	40µM*	.	.	.
COC(=O)c1cc(O)c(OCc2ccccc2)c(O)c1	-3%	-2%	-25%	4%	-15%	-5
COc1ccc(-c2cc(=O)c(C(=O)c3ccc(C)cc3)n[nH]2)cc1	11%	27%	6%	40µM*	?	11
N=c1c2c(-c3ccccc3)c(-c3ccccc3)n(Cc3ccccc3)c2ncn1CCCn1ccnc1	?	2.2µM*	2%	1%	-2%	-31
Cc1c(NC(=O)C(=O)/C=C(\O)c2ccc(Cl)cc2)c(=O)n(-c2ccccc2)n1C	-3%	6%	?	6%	4%	2
CC(C)c1nc(C(=O)N2CCc3c([nH]c4ccccc34)C2c2ccccn2)cs1 (stereo unspecified)	?	-28%	-21%	-17%	4%	-18
Cc1c(N=Cc2nc3ccccc3n2C)c(=O)n(-c2ccccc2)n1C	2%	3%	11µM*	5%	-1%	-1
CC(C)[C@H](NC(=O)[C@@H]1CSSC[C@H](NC(=O)[C@H](CC(=O)O)NC(=O)[C@H](C)NC(=O)[C@@H](NC(=O)CNC(=O)[C@H](C)N)[C@@H](C)O)C(=O)N[C@@H](Cc2ccccc2)C(=O)N[C@@H](Cc2c[nH]c3ccccc23)C(=O)N[C@@H](CCCCN)C(=O)N[C@@H](Cc2ccc(O)cc2)C(=O)N1)C(=O)O	.	-13%	.	-1%	0%	.
CCOC(=O)c1cc(-c2ccc(OC)cc2)nc2c1c(C)nn2CCC#N	13%	12%	-25%	?	24%	5
O=C(CN1CCN(S(=O)(=O)c2ccc(Cl)cc2)CC1)c1ccc(O)c(O)c1	.	-28%	8.9µM*	.	.	.
Cc1ccc(C(=O)NNc2nc3ccccc3nc2C(F)(F)F)cc1	-3%	-1%	16µM*	-1%	-9%	-6
c1cncc(-c2nccc(NCc3cccs3)n2)c1	.	-26%	.	-5%	5%	.
COC(=O)c1[nH]c2ccc(C)cc2c1NS(=O)(=O)c1ccc(F)c(C)c1	3%	2%	18µM*	11%	6%	0
